Measured values: PubChem BioAssay AID488969 (Vanderbilt High Throughput Screening Facility, 2010)
Over roughly 110,000 compounds, “z-score” has its median near -0.1; the highest 2% begin near 2. For the sample, the highest values were picked, then their nearest neighbours and some compounds at random. Activity calls are given as the source filed them.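 Rule for the calls: active = z-score in the third read window above 3 or below -3; inactive = the rest.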

Target: Metabotropic glutamate receptor 8 (Rattus norvegicus) (UniProt P70579)
Sequence (P70579 whole entry, looked up): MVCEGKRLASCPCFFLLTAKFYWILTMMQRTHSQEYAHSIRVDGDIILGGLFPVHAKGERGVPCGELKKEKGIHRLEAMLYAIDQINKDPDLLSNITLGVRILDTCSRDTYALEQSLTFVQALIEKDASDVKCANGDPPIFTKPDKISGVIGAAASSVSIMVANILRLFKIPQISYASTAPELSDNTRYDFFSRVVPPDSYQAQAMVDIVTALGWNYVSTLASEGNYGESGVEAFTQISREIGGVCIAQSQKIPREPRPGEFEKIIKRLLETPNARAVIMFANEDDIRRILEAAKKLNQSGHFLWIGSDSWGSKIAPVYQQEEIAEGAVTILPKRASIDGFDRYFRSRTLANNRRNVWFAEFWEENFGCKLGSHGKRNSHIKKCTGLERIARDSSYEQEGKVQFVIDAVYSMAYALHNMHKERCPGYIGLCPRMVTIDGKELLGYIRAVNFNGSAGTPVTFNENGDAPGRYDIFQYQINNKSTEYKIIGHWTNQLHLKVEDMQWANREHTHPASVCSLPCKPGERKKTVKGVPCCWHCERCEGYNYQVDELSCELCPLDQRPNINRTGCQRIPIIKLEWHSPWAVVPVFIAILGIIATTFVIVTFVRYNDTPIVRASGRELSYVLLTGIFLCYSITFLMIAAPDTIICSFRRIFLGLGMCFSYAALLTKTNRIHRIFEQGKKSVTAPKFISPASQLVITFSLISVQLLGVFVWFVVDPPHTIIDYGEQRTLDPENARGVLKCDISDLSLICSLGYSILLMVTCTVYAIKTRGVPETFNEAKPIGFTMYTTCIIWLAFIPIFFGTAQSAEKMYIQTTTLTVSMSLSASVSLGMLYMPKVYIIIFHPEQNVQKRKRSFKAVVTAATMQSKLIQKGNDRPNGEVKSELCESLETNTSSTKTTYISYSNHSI
Assay: rat mGluR8 modulators via GIRK flux, primary screen, cell-based, thallium flux, HTS (AID 488969)
Details: HEK293 rat mGluR8, GIRK (G protein-gated inwardly rectifying potassium channel) thallium flux, FluoZin2; at 10 µM; stronger effect = higher value; submaximal glutamate (EC20) added with thallium

| Compound | z-score |
| --- | --- |
| CCCc1nn(C)c2c(=O)[nH]c(-c3ccccc3OCC)nc12 | -0.237 |
| Nc1nnnn1/N=C/c1ccc(N2CCCCC2)c([N+](=O)[O-])c1 | 1.18 |
| COCCNC(=O)c1cnn2c1NC(c1ccco1)CC2C(F)(F)F (centres undefined) | 0.0267 |
| CCOC(=O)C1CCCN(C(=O)CSCc2ccccc2)C1 (centres undefined) | -1.22 |
| COc1ccc(C2NC(=O)c3n[nH]c(C)c32)c(OC)c1 (centres undefined) | 0.447 |
| Cc1c(NC(=O)N(C)C)c(=O)n(-c2ccccc2)n1C | -0.0915 |
| O=C(CCc1ccccc1)NNC(=S)NC(=O)c1ccccc1 | 1.13 |
| O=C(NC1(C(F)(F)F)NC(=O)N(Cc2cccnc2)C1=O)c1ccc(F)cc1 (centres undefined) | 0.269 |
| N=c1c(C(=O)NCc2ccco2)cc2c(=O)n3ccccc3nc2n1Cc1ccccc1 | 1.15 |
| NCCCCCc1nnc(SCc2ccc(Cl)cc2Cl)o1 | 2.74 |
| COc1ccc(NC(=O)C(=O)NCCC2=CCCCC2)c(OC)c1 | -0.33 |
| O=C(COC(=O)c1ccccc1C(=O)c1ccccc1)NCCc1ccc(Cl)cc1Cl | -0.0656 |
| Cc1ccc(C(=O)CSc2nc3ccccc3c(=O)n2-c2ccccc2)s1 | 0.061 |
| Cc1cccc(OCC(O)CN2C(C)(C)CC(O)CC2(C)C)c1 (centres undefined) | 9.44 (active) |
| COc1ccccc1CCNCc1ccc(OC)c(OCc2ccccc2)c1 | 0.696 |
| OC(CN=c1sc2ccccc2n1CC(O)COc1ccccc1)COc1ccccc1 (centres undefined) | 0.0732 |
| O=C(COC(=O)Cn1cnc2ccccc2c1=O)Nc1ccc(Cl)c(C(F)(F)F)c1 | -0.01 |
| COc1nccnc1NS(=O)(=O)c1ccc(N=Cc2c(C)[nH]n(-c3ccccc3)c2=O)cc1 | -0.188 |
| O=C(N/N=C/c1c[nH]c2ccccc12)c1cc(-c2cccc3ccccc23)n[nH]1 | -0.463 |
| CCCCOc1ccc(C(C)NC(=O)CCS(=O)(=O)Cc2ccccc2Cl)cc1 (centres undefined) | 0.131 |
| COc1ccc(NC(=O)C(Sc2ccccc2)c2ccccc2)c(OC)c1 (centres undefined) | 2.25 |
| COC(=O)Cc1csc(Nc2ccccc2Cl)n1 | 0.0565 |
| O=C(C1CCN(S(=O)(=O)c2cccnc2)CC1)N1CCCCC1 | 0.487 |
| COc1ccccc1-n1nnnc1SCC(=O)NC1CCCC1 | -0.293 |
| COc1cc(CNc2ccccc2SC)ccc1O | 1.58 |
| COCC(C)NC(=O)c1ccccc1OC(C)=O (centres undefined) | -0.44 |

| Compound | z-score |
| --- | --- |
| CCCCCN1C2=NCCN2c2ccccc21 | 0.394 |
| CCc1cc(-c2n[nH]c(=S)n2-c2ccccc2C)cs1 | -0.325 |
| CCCn1c(SCC(=O)N2CCN(c3ccccc3)CC2)nc2ccccc2c1=O | -0.496 |
| O=C(Nc1ccccc1)c1cccc(C(F)(F)F)c1 | -0.053 |
| CCN1/C(=C2/OC(=S)N(C)C2=O)Sc2ccccc21 | 1.02 |
| Cc1ccc(C)c(OCCCC(=O)Nc2nccs2)c1 | -0.0356 |
| COc1ccc(/C(O)=C/C(=O)C(=O)NNC(=O)C(O)(c2ccccc2)c2ccccc2)cc1 | -0.343 |
| O=C1CC(N2CCN(Cc3ccccc3)CC2)C(=O)N1c1ccc2c(c1)OCCO2 (centres undefined) | -0.057 |
| N#C/C(=C/c1ccc(OCc2ccccc2)cc1)C(=O)NC1CCCCC1 | 0.0182 |
| Cc1cc(C)cc(NS(=O)(=O)c2ccc3[nH]c(=O)[nH]c3c2)c1 | 0.711 |
| Cc1csc2nc(CNS(=O)(=O)N(C)C)cn12 | -0.402 |
| Cc1ccc(C(=O)OCC(=O)N2CC(=O)Nc3ccccc32)s1 | 0.331 |
| Cc1cccc(-n2c(C)nc3sccc3c2=O)c1 | 1.99 |
| CC(C)(C)C(=O)Nc1cccc(C(=O)c2cccc(NC(=O)C(C)(C)C)c2)c1 | -0.249 |
| CNC(=S)N1CCN(C(=O)c2ccco2)CC1 | 2.05 |
| Cc1ccc(N=Nc2c(C)[nH]n(C(N)=S)c2=O)cc1C | -0.217 |
| Cn1nnnc1SCC(=O)NC1CCCCC1 | -0.00615 |
| O=S(=O)(N/N=C/c1ccc(OC2CSC2)cc1)c1ccccc1 | -0.00217 |
| COc1ccc(CNCCC(c2ccccc2)c2ccc3c(c2)OCO3)cc1 (centres undefined) | 2.28 |
| O=C(OCc1ccc([N+](=O)[O-])cc1)c1ccc(N2CCCC2)c([N+](=O)[O-])c1 | 0.344 |
| CC(C)(C)n1ncc2c(=O)n(Cc3ccc(Cl)cc3Cl)cnc21 | -1.25 |
| CCCn1c(C)cc(/C=C(\C#N)C(=O)OCC(=O)Nc2cc(OC)c(OC)c(OC)c2)c1C | -0.21 |
| Cn1c(Cc2csc(N)n2)nnc1SCC(=O)NCc1ccccc1 | 0.898 |
| CCOc1cc(C)cc2oc(=O)cc(-c3ccccc3)c12 | 0.0205 |
| COc1cc(OC)c(NC(=O)CCNC(=O)Cn2cnc3ccccc3c2=O)cc1Cl | 2.94 |
| Cc1cccc(NC(=S)N/C(=N/S(=O)(=O)c2ccccc2)c2ccccc2)c1 | 1.97 |

| Compound | z-score |
| --- | --- |
| O=C(N/N=C\c1ccc([N+](=O)[O-])s1)c1cncc(Br)c1 | -0.156 |
| Cn1ncc(Br)c1C(=O)OCC(=O)Nc1nc(-c2ccccc2)cs1 | -0.654 |
| Clc1ccc(CSc2nnc(-c3ccccn3)n2Cc2ccco2)c(Cl)c1 | 0.104 |
| COCCCNC(=O)Cn1ncc2ccsc2c1=O | -0.327 |
| COC(=O)Cn1c(CN2CCc3ccccc3C2)nc2c1c(=O)n(C)c(=O)n2C | 5.81 (active) |
| CCS/C(N)=N/N=C/c1cc(C)ccc1O | -0.389 |
| CC1CC(=S)Nc2ccccc2S1 (centres undefined) | 1.11 |
| COc1ccc(-c2nnc(SCC(=O)Nc3ccc4c(c3)OCCO4)n2N)cc1OC | -0.393 |
| CCOC(=O)c1c(N)sc2c(OCC)c(Br)ccc12 | 0.151 |
| CCOc1ccc(C2=NNC(c3cccs3)=Nc3ccc(OC)cc32)cc1 | 3.11 (active) |
| Cc1ccc(-n2[nH]c(C)c(C=Nc3ccc(S(=O)(=O)Nc4nccs4)cc3)c2=O)cc1 | -0.363 |
| CCSc1nnc(NC(=O)C2Cc3ccccc3CN2S(=O)(=O)CC)s1 (centres undefined) | 0.295 |
| Cc1cc(-c2n[nH]c(=S)n2/N=C/c2cccs2)n[nH]1 | -0.233 |
| Fc1ccccc1CNCCC(Cc1ccccc1)c1ccc2c(c1)OCO2 (centres undefined) | 0.733 |
| CC1CCN(c2c([N+](=O)[O-])c(=O)n(-c3ccccc3)c3ccccc23)CC1 | 0.00884 |
| COc1ccc(C(=O)NNC(=S)NC(=O)c2cc(-c3ccccc3)nc3ccccc23)cc1 | 2.35 |
| COc1ccc(-c2nc3c(c(=O)c4ccccc4n3C)c(=O)n2Cc2ccccc2)cc1 | -0.433 |
| O=C(CSc1c[nH]c2ccccc12)NCc1ccc2c(c1)OCO2 | 2.27 |
| Cc1cccc(C)c1OCC(=O)N/N=C/c1cccn1C | -0.372 |
| Cc1cc(NC(=O)c2ccc(S(=O)(=O)N3CCCC3)cc2)nc2c1c(=O)oc1ccccc12 | 0.442 |
| O=C(COc1c(Br)cc(Br)c2cccnc12)N1CCc2ccccc2C1 | 3.14 (active) |
| COC(=O)[C@H](C)NC(=O)Nc1cc(OC)ccc1OC | -0.238 |
| CCc1ccc(C2NC(C(=O)O)CS2)cc1 (centres undefined) | -0.258 |
| c1ccc(-c2c(-c3ccccc3)n(Cc3ccco3)c3ncnc(NCCCn4ccnc4)c23)cc1 | 2.78 |
| Cn1c(CCN2CCN(c3ccc(F)cc3)CC2)nc2cc(NC(=O)c3ccco3)ccc21 | -2.09 |
| COc1ccc(NC(=S)N/N=C2\CC(C)(C)Oc3ccc(OC)cc32)cc1 | -0.239 |

| Compound | z-score |
| --- | --- |
| N#Cc1ccc(C(=O)Nc2cc(S(=O)(=O)Nc3ccc(Cl)cc3)ccc2N2CCCCC2)cc1 | -0.309 |
| O=C(NC(NC(=O)c1ccccc1)C(=O)c1ccccc1)c1ccccc1 | -0.143 |
| CCCCc1ccc(NC(=S)Nc2cccnc2)cc1 | 2.66 |
| O=C1COc2ccc(C(=O)c3ccccc3C(=O)NCc3ccco3)cc2N1 | 0.0372 |
| O=C(CN1CCOCCOCCOCCOCC1)Nc1ccccc1 | 0.356 |
| CC1=C(CC/C(C)=N/NC(N)=S)C(C)(C)CCC1 | 1.85 |
| Cc1ccc(N2C(N)=NC(N)=NC23CCCC3)c(C)c1 | 0.0847 |
| CCOC(=O)c1c(C)oc2ccc(O)c(CN3CCCCC3)c12 | 3.52 (active) |
| CC1=NN(C(=O)c2ccc(C)cc2)C(O)(C(F)(F)OC(F)(F)F)C1 (centres undefined) | -0.0203 |
| Cc1ccc(S(=O)(=O)NNc2nc3ccccc3nc2C(F)(F)F)cc1 | -0.286 |
| O=C(Oc1ccc(-c2nnco2)cc1)N(c1ccccc1)c1ccccc1 | 0.519 |
| O=C(COc1ccccc1)Nc1ccc2c(c1)Cc1cc(NC(=O)COc3ccccc3)ccc1-2 | -0.155 |
| CCc1ccc2c(c1)/C(=C/C(=O)c1cccs1)C(=O)N2 | -0.314 |
| Cc1ccc(OCCCNC2CCCC2)cc1 | -0.0441 |
| Cc1cc(Oc2ccc(C)c(Cl)c2)nc(SCC(=O)c2ccccc2)n1 | -0.36 |
| N#CC1=C(S)N(c2ccccc2)C(c2ccc(-c3cccc(Cl)c3)o2)NC1=O (centres undefined) | -0.292 |
| CCCn1c(CCNC(=O)c2cccs2)nc2ccccc21 | -0.594 |
| COc1ccc(-c2nnc(NC(=O)c3ccc(F)cc3)o2)cc1 | 5.46 (active) |
| CCOC(=O)CSc1cc(CS(=O)c2ccc(Cl)cc2)nc(-c2ccccc2)n1 (centres undefined) | 0.0352 |
| O=C(N/N=C/c1cccs1)c1cccs1 | 0.0886 |
| Cc1ccc2nc3sc(C(=O)NCc4ccco4)c(N)c3cc2c1 | -0.222 |
| O=c1oc(-c2ccc(Br)o2)nc2ccccc12 | 5.63 (active) |
| CCOC(=O)c1cc2nc(-c3ccco3)cc(C(F)(F)F)n2n1 | -1.72 |
| O=C(c1ccccc1)c1ccc(OCC(O)CN2CCCCC2)cc1 (centres undefined) | 2.13 |
| COc1cccc2[nH]c3c(N4CCC(C(N)=O)CC4)ncnc3c12 | 0.0357 |
| Cc1ccc(NC(=O)CN2CCC(C(=O)c3ccc4c(c3)OCCO4)CC2)cc1 | -0.152 |
